Data reported in the supplement of paper PMC10849652.
About 7,900 targets were measured; listed, in parts, are those with a hit and a random draw of the rest. About 0.6% of all pairs of compound and target were hits. Unmarked numbers belong to inactive results.

Legend:
Assay in all cases: log2 fold change, soluble protein after heating vs DMSO (PISA); higher = thermal stabilisation; K562 cells, 10 uM, 30 min; active = over 0.2 and 3.5 SD of the protein, either way, in both replicates (recomputed)
[1] = compound: CN1CCN(CCOc2cc(OC3CCOCC3)c3c(Nc4c(Cl)ccc5c4OCO5)ncnc3c2)CC1 [saracatinib]
Outline: (§1)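 Values are thermal stability changes relative to control samples and are taken from duplicates. They are stated as log2 fold changes. Before quantification by TMTpro 16plex LC-MS/MS with equalised channel sums, K562 cells at 2×10^6 cells/mL were treated with 10 μM compound for 30 min, heated in aliquots for 3 min across 48°C-58°C, pooled, extracted in PBS with 0.5% NP-40 at 4°C, and centrifuged at 21,000xg for 90 min to give the soluble supernatant.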

[2] = compound: CN1CCN(c2nc(C3=C(c4c[nH]c5ccccc45)C(=O)NC3=O)c3ccccc3n2)CC1 [sotrastaurin]
Outline: as §1

[3] = compound: CN1CC[C@H](c2c(O)cc(O)c3c(=O)cc(-c4ccccc4Cl)oc23)[C@H](O)C1 [alvocidib]
Outline: as §1

[4] = compound: CN1CCc2c(c3ccccc3n2Cc2ccc(C(=O)NO)cc2)C1 [Tubastatin A]
Outline: as §1

[5] = compound: CNC(=O)c1ccc(Nc2ncc(C(F)(F)F)c(NCc3nccnc3N(C)S(C)(=O)=O)n2)cc1 [defactinib]
Outline: as §1

[6] = compound: CNCc1ccc(-c2[nH]c3cc(F)cc4c3c2CCNC4=O)cc1 [rucaparib]
Outline: as §1

[7] = compound: CNc1nc(-c2ccc3c(N)n[nH]c3c2)cc(N2C[C@@H](C(=O)NC3CCCCC3)CC[C@H]2C)n1
Outline: as §1

[8] = compound: COC(=O)N[C@@H](C)CNc1nccc(-c2cn(C(C)C)nc2-c2cc(Cl)cc(NS(C)(=O)=O)c2F)n1 [encorafenib]
Outline: as §1

[9] = compound: COC(=O)[C@H](CCSC)NC(=O)C1=C(C=C(C=C1)NC[C@H](CS)N)C2=CC=CC=C2
Outline: as §1

[10] = compound: COC1=CC=C(C=C1)CN2C=CC3=C2C=C(C=C3)C(=O)NO
Outline: as §1

[11] = compound: CON(C)C(=O)N1N=C(c2cc(F)ccc2F)S[C@@]1(CCCN)c1ccccc1 [filanesib]
Outline: as §1

[12] = compound: CO[C@H]1C[C@@H]2CC[C@@H](C)[C@@](O)(O2)C(=O)C(=O)N2CCCC[C@H]2C(=O)O[C@H]([C@H](C)C[C@@H]2CC[C@H](n3cnnn3)[C@H](OC)C2)CC(=O)[C@H](C)/C=C(\C)[C@@H](O)[C@@H](OC)C(=O)[C@H](C)C[C@H](C)/C=C/C=C/C=C/1C [zotarolimus]
Outline: as §1

[13] = compound: COc1cc(C(=O)O)ccc1NC(=O)[C@@H]1N[C@@H](CC(C)(C)C)[C@](C#N)(c2ccc(Cl)cc2F)[C@H]1c1cccc(Cl)c1F [idasanutlin]
Outline: as §1

[14] = compound: COc1cc(Nc2ncc3c(n2)-c2ccc(Cl)cc2C(c2c(F)cccc2OC)=NC3)ccc1C(=O)O [alisertib]
Outline: as §1

[15] = compound: COc1cc2nc(-c3cc(F)ccc3O)nc(N[C@@H]3CNC[C@H]3C(C)(C)O)c2cc1OC
Outline: as §1

[16] = compound: COc1cccc2cc(-c3nc([C@H]4CC[C@H](C(=O)O)CC4)n4ncnc(N)c34)[nH]c12
Outline: as §1

[17] = compound: CS(=O)(=O)CCNCc1ccc(-c2ccc3ncnc(Nc4ccc(OCc5cccc(F)c5)c(Cl)c4)c3c2)o1 [lapatinib]
Outline: as §1

[18] = compound: CS(=O)(=O)N1CCN(Cc2cc3nc(-c4cccc5[nH]ncc45)nc(N4CCOCC4)c3s2)CC1 [pictilisib]
Outline: as §1

[19] = compound: CNC(=O)C1=CC=CC=C1NC2=NC(=NC=C2Cl)NC3=C(C=C(C=C3)N4CCOCC4)OC
Outline: as §1

[20] = compound: COc1cc2ncnc(Nc3ccc(F)c(Cl)c3)c2cc1OCCCN1CCOCC1 [gefitinib]
Outline: as §1

Chain of UniProt P49189 (P49189 whole entry, looked up): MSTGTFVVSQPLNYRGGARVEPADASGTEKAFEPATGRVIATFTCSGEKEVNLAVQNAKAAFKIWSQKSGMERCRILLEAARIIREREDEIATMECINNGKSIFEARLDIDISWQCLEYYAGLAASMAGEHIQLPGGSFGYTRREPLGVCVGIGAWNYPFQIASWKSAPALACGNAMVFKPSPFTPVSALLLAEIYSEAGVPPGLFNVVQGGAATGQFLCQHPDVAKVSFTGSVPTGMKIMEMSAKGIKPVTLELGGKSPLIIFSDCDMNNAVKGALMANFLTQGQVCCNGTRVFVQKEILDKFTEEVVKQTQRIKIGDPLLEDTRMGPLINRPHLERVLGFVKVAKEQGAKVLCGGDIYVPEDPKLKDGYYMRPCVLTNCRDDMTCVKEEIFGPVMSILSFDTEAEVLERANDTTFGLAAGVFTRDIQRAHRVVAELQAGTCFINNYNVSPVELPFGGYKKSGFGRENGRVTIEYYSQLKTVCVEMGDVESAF
Chain of UniProt Q92934 (Q92934 whole entry, looked up): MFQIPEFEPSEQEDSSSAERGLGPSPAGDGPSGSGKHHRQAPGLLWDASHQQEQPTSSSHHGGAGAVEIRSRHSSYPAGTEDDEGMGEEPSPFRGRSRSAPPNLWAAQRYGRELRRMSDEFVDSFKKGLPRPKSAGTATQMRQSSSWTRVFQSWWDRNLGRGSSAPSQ
Chain of UniProt Q8N6T3 (Q8N6T3 whole entry, looked up): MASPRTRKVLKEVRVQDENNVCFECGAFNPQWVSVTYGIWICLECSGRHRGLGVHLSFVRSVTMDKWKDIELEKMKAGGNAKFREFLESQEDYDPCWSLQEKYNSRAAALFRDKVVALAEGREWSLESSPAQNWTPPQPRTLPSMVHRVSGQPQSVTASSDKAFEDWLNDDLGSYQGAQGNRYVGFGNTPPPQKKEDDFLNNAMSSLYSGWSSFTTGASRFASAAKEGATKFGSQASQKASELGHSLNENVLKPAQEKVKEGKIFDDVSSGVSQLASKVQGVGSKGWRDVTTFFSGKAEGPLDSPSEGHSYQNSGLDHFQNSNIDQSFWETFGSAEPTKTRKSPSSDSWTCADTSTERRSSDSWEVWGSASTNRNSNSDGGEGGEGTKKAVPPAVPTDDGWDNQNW
Chain of UniProt Q96BI3 (Q96BI3 whole entry, looked up): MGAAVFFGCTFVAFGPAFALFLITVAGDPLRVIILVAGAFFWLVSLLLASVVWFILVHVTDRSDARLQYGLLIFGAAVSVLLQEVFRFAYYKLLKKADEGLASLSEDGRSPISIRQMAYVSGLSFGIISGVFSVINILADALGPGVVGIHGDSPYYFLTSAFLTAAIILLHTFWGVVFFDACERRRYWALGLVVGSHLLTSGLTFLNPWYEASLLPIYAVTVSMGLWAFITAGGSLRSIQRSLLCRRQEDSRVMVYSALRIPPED
Chain of UniProt P25440 (P25440 whole entry, looked up): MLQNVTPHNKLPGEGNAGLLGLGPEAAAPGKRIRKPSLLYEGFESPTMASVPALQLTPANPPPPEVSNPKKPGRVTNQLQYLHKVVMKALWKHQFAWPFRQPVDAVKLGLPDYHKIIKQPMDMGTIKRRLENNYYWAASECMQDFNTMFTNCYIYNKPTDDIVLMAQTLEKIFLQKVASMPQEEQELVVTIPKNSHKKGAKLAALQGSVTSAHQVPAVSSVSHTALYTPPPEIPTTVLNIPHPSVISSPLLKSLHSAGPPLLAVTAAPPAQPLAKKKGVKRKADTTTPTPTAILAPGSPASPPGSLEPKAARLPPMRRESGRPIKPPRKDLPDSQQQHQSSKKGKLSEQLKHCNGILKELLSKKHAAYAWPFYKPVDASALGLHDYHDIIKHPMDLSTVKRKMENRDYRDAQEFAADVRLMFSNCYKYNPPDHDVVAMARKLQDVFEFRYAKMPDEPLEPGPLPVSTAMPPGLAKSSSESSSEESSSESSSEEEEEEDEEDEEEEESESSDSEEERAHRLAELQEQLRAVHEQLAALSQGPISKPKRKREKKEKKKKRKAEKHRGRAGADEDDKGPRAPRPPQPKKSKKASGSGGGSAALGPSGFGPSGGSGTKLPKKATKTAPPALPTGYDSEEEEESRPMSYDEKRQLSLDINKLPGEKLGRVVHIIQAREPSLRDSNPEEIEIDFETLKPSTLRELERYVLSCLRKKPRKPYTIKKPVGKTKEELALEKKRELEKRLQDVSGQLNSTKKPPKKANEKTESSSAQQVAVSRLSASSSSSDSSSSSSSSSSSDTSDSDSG
Chain of UniProt P35611 (P35611 whole entry, looked up): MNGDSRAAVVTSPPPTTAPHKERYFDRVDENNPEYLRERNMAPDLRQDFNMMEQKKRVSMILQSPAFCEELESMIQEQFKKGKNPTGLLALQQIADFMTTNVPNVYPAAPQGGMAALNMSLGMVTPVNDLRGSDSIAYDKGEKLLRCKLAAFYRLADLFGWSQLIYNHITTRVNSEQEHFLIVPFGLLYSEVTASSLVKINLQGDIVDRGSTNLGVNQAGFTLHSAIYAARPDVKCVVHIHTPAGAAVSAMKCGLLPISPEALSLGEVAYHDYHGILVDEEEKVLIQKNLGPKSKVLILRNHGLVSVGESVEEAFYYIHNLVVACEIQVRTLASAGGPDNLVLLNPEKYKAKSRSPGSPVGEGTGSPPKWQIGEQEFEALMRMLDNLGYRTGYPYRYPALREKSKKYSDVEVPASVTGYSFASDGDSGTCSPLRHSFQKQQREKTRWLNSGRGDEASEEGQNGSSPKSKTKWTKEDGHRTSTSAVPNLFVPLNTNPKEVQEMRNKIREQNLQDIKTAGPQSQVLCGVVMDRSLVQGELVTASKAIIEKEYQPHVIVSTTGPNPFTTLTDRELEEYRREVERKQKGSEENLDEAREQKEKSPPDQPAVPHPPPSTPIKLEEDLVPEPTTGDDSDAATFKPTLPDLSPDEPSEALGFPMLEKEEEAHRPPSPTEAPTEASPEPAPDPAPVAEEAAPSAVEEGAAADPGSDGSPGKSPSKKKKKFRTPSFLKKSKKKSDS
Chain of UniProt Q8N5I2 (Q8N5I2 whole entry, looked up): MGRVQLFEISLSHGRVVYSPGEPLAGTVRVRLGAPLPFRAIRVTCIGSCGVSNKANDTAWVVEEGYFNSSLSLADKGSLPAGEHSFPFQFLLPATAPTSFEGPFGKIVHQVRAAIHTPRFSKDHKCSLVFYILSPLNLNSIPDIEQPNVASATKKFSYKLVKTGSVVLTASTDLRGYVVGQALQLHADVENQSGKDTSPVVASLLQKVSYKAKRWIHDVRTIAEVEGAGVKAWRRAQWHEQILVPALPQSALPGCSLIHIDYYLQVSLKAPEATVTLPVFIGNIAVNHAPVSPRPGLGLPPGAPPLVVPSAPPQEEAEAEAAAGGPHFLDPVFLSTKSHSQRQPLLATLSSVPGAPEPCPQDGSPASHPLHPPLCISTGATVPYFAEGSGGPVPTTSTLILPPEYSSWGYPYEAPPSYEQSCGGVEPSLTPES
Chain of UniProt Q15904 (Q15904 whole entry, looked up): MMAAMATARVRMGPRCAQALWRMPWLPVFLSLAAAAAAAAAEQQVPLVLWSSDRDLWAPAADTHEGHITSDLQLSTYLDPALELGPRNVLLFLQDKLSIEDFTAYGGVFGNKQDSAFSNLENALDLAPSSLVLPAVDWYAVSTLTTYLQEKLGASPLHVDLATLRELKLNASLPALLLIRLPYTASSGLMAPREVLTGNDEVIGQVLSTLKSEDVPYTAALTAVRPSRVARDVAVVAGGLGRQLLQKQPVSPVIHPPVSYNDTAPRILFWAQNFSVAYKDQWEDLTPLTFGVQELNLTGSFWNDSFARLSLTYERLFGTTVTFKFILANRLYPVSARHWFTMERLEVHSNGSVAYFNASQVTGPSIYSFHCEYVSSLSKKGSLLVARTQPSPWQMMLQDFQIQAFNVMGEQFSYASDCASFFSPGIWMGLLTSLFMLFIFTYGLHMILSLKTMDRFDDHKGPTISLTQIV
Chain of UniProt P17544 (P17544 whole entry, looked up): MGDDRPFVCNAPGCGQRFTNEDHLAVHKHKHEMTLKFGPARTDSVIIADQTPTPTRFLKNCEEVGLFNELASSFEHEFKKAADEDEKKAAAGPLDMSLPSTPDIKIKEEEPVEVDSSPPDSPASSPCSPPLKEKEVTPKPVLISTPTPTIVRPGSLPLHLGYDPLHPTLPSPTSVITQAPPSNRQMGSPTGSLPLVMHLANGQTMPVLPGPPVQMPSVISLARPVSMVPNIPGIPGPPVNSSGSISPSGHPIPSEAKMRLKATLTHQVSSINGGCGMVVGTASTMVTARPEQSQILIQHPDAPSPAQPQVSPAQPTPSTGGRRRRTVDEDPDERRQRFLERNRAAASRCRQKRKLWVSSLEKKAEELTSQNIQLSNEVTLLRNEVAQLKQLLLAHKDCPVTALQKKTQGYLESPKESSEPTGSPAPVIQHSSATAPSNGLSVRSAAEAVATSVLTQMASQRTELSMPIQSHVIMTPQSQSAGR
Chain of UniProt Q9UEY8 (Q9UEY8 whole entry, looked up): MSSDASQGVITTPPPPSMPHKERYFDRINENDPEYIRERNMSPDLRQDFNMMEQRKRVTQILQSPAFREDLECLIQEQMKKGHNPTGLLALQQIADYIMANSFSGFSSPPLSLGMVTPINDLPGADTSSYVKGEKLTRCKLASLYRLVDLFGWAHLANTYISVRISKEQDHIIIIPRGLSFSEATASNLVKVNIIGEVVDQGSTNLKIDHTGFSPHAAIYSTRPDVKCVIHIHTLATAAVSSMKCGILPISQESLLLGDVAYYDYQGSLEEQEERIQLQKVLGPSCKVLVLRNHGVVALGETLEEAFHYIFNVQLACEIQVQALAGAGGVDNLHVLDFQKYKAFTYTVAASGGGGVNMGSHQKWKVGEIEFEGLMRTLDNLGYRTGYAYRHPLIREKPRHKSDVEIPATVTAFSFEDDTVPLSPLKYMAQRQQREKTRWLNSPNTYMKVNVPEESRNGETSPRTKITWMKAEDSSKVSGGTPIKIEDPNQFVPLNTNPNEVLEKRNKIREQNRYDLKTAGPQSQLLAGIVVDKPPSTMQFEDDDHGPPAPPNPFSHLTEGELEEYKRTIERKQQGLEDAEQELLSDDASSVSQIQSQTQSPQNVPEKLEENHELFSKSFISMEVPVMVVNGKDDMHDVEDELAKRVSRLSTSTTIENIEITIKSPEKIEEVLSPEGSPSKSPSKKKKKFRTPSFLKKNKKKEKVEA

| Target | log2 fold change [1] | log2 fold change [2] | log2 fold change [3] | log2 fold change [4] | log2 fold change [5] | log2 fold change [6] | log2 fold change [7] | log2 fold change [8] | log2 fold change [9] | log2 fold change [10] | log2 fold change [11] | log2 fold change [12] | log2 fold change [13] | log2 fold change [14] | log2 fold change [15] | log2 fold change [16] | log2 fold change [17] | log2 fold change [18] | log2 fold change [19] | log2 fold change [20] |
| --- | --- | --- | --- | --- | --- | --- | --- | --- | --- | --- | --- | --- | --- | --- | --- | --- | --- | --- | --- | --- |
| ADD3 isoform 2 (UniProt Q9UEY8) | -0.112 | 0.014 | -0.166 | 0.058 | -0.025 | -0.036 | -0.172 | -0.166 | -0.025 | -0.022 | -0.025 | 0.186 | -0.276 | -0.042 | 0.094 | -0.003 | -0.028 | 0.125 |  |  |
| ARRDC1 (UniProt Q8N5I2) | 0.17 | -0.026 | -0.275 | 0.004 | -0.046 | 0.075 | -0.02 | -0.01 | -0.006 |  | 0.013 | 0.182 |  | 0.152 | -0.098 | 0 | 0.01 | -0.092 | -0.06 | -0.009 |
| ACIN1 (UniProt Q9UKV3) | -0.027 | -0.01 | -0.057 | 0.032 | -0.253 (active) | -0.017 | -0.054 | -0.038 | 0.003 | 0.019 | 0.073 | 0.028 | 0.099 | -0.082 | -0.062 | 0.006 | 0.034 | 0.03 | -0.165 | 0.041 |
| ADD1 isoform 3 (UniProt P35611) | 0.095 | -0.031 | -0.088 | -0.002 | -0.039 | -0.018 | 0 | -0.024 | 0.031 | 0.071 | 0.013 | -0.025 | 0.014 | -0.059 | -0.009 | 0.066 | 0.015 | -0.004 | 0.008 | 0.007 |
| BAD (UniProt Q92934) | 0.021 | 0.273 | 0.005 |  | 0.03 | 0.032 | -0.016 | -0.047 | -0.004 | -0.103 | 0.124 | -0.073 | -0.049 | 0.103 | -0.016 | 0.068 | -0.037 | 0.022 | -0.032 | 0.115 |
| ALDH9A1 (UniProt P49189) | 0.005 | 0.032 | -0.088 | -0.019 | -0.008 | -0.014 | -0.041 | 0.023 | -0.058 |  | -0.149 | -0.164 | -0.073 | -0.091 | 0.038 | 0.081 | -0.037 | -0.124 | 0.016 | 0.039 |
| AP4S1 (UniProt Q9Y587) | -0.08 | -0.117 | -0.099 |  | 0.059 | 0.039 | -0.072 | 0.073 | 0.008 | -0.039 | 0.029 | 0.126 | -0.061 | -0.098 | -0.002 | 0.036 | -0.047 |  | -0.05 | -0.083 |
| APH1A (UniProt Q96BI3) | 0.025 | 0.131 | 0.073 | 0.097 | -0.089 | 0.002 | -0.01 | 0 | -0.111 | 0.101 | -0.039 | -0.062 | 0.005 | -0.228 | -0.236 | 0.059 | 0.091 | 0.013 | -0.047 | 0.043 |
| ASS1 (UniProt P00966) | 0.062 | 0.088 | -0.098 | -0.183 | -0.007 | 0.11 | -0.122 | -0.018 | 0.045 |  | -0.101 | 0.012 | -0.085 | 0.254 | 0.047 | 0.056 | -0.012 | 0.018 | -0.047 | -0.005 |
| BRD8 isoform 2 (UniProt Q9H0E9) | -0.06 | 0.058 | 0.012 | -0.296 | -0.064 | -0.015 | -0.021 | 0.028 | 0.145 | -0.201 | 0.042 | 0.027 | -0.027 |  | -0.113 |  | 0.019 | 0.06 | 0 |  |
| BRD2 isoform 2 (UniProt P25440) | 0 | -0.172 | -0.111 | -0.37 | -0.125 |  | 0.255 |  | -0.074 | -0.174 | -0.11 | -0.361 | 0.072 |  | 0.214 |  | 0.005 | 0.016 | 0.146 |  |
| ATF7 isoform 6 (UniProt P17544) | 0.477 (active) | -0.105 | 0.026 | -0.088 | 0.063 |  | 0.034 |  | -0.037 | 0.04 | 0.417 | 0.03 | 0.084 | -0.007 | -0.004 | 0.09 | 0.121 |  | -0.096 | 0.09 |
| ATP6AP1 (UniProt Q15904) | -0.021 | -0.097 | 0.055 | 0.043 | 0.066 | -0.057 | -0.006 | 0.053 | -0.031 | -0.099 | -0.064 | 0.025 | 0.009 | 0.166 | -0.068 | -0.057 | 0.019 | -0.017 | -0.011 | -0.009 |
| ALDH2 (UniProt P05091) | 0.007 | -0.099 | -0.04 | -0.032 | -0.055 | -0.099 | 0.026 | 0.013 | -0.03 | -0.011 | -0.142 | 0.055 | -0.104 | 0.015 | -0.006 | 0.069 | -0.02 | 0.043 | 0.078 | 0.028 |
| AFDN isoform 1 (UniProt P55196) | -0.192 | -0.047 | -0.182 |  | 0.021 | 0.009 | -0.175 | 0.018 | -0.302 | -0.151 | 0.024 | -0.01 | 0.019 | 0.127 |  | 0.074 |  | -0.144 | -0.025 |  |
| ARFGAP2 (UniProt Q8N6H7) | 0.037 | -0.051 | -0.083 | 0.03 | -0.023 | 0.017 | 0.017 | 0.05 | -0.02 | -0.067 | 0.024 | -0.005 | -0.029 | -0.058 | 0.156 | -0.064 | -0.001 | 0.013 | 0.025 | -0.004 |
| ARFGAP1 (UniProt Q8N6T3) | -0.021 | -0.086 | -0.029 | 0.034 | -0.158 | -0.048 | -0.087 | 0.068 | -0.044 | 0.03 | 0.034 | 0.047 | 0.028 | 0.047 | 0 | -0.015 | -0.038 | -0.007 | 0.068 | -0.022 |
